Assay [1] concerns the target Rap guanine nucleotide exchange factor 3 (Homo sapiens) (UniProt O95398). Description: Confirmatory qHTS for antagonist of cAMP-regulated guanine nucleotide exchange factor 3 (EPAC1) (AID 1645880). Also: nearly all actives have a fitted effect of over 55% in size. Also: potency is read from the fitted curve at half-maximal effect. The note with it: EPAC1 Rap1B-BODIPY-GDP exchange, fluorescence; series mostly up to 115 µM. An outline of the steps:
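Released BODIPY-GDP fluoresces less than Rap1-bound BODIPY-GDP; the signal is followed at 480/540 nm at 5-min intervals over 30 min, after 5 min at room temperature. Reactions contain 100 nM EPAC1, 250 nM RAP1B-BODIPY-GDP and 50 uM GDP; results are normalized to ATA and DMSO.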

For assay [2] the target is unchanged. Nature of the assay: Confirmatory qHTS for agonist of cAMP-regulated guanine nucleotide exchange factor 3 (EPAC1) (AID 1645881).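 Also: EPAC1 catalysed release of BODIPY-GDP from Rap1B seen as fluorescence loss; nearly all actives have a fitted effect of over 75% in size.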 As to conditions: EPAC1 Rap1B BODIPY-GDP exchange fluorescence; series mostly up to 154 µM. A general note: Quantitative high-throughput screening tests each substance at several concentrations.
Assay [3] has as its target Rap guanine nucleotide exchange factor 4 (Homo sapiens) (UniProt Q8WZA2). Description: Confirmatory qHTS for agonist of cAMP-regulated guanine nucleotide exchange factor 4 (EPAC2) (AID 1645884).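 Also: nucleotide exchange releases bodipy-GDP from Rap1 and this lowers its fluorescence; nearly all actives have a fitted effect of over 65% in size.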 As to conditions: EPAC2 GEF activity, Rap1B-BODIPY-GDP fluorescence; series mostly up to 154 µM.
For assay [4] the target is unchanged. Nature of the assay: Confirmatory qHTS for antagonist of cAMP-regulated guanine nucleotide exchange factor 4 (EPAC2) (AID 1645885). Also: nearly all actives have a fitted effect of over 25% in size. As to conditions: EPAC2 Rap1B-BODIPY-GDP exchange fluorescence, biochemical; series mostly up to 12.7 µM.
Assay [5] deals with Rap guanine nucleotide exchange factor 3 (Homo sapiens) (UniProt O95398). Description: Counterscreen qHTS for antagonist of cAMP-regulated guanine nucleotide exchange factor 3 (EPAC1) (AID 1645888). As to conditions: Rap1B-BODIPY-GDP nucleotide exchange, fluorescence; series mostly up to 154 µM. An outline of the steps:
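Rap1B-BODIPY-GDP 250 nM + GDP 50 uM; cpds 7-pt, final 9.74 nM–152 uM (activator mode) or from 7.32 nM upwards (inhibitor mode); RT; FI 480/540 nm at 5 and 30 min, then ± cAMP, reread.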
In general terms: A counterscreen serves to expose hits that act by an unwanted route or on another target.

Records with an inconclusive call do not appear. The source made the active and inactive calls. Calls follow the shape of the dose curve; as a rule, active = well fitted curve in the direction sought with a large enough effect; inconclusive = small, poorly fitted or top-dose-only effect, or another doubt; inactive = no such curve, though single readings can be large; an effect the other way counts as inactive or inconclusive.

The text below walks through data of PubChem BioAssay (NCATS).

Chain of Rap guanine nucleotide exchange factor 4 (Homo sapiens) (Q8WZA2 whole entry, looked up): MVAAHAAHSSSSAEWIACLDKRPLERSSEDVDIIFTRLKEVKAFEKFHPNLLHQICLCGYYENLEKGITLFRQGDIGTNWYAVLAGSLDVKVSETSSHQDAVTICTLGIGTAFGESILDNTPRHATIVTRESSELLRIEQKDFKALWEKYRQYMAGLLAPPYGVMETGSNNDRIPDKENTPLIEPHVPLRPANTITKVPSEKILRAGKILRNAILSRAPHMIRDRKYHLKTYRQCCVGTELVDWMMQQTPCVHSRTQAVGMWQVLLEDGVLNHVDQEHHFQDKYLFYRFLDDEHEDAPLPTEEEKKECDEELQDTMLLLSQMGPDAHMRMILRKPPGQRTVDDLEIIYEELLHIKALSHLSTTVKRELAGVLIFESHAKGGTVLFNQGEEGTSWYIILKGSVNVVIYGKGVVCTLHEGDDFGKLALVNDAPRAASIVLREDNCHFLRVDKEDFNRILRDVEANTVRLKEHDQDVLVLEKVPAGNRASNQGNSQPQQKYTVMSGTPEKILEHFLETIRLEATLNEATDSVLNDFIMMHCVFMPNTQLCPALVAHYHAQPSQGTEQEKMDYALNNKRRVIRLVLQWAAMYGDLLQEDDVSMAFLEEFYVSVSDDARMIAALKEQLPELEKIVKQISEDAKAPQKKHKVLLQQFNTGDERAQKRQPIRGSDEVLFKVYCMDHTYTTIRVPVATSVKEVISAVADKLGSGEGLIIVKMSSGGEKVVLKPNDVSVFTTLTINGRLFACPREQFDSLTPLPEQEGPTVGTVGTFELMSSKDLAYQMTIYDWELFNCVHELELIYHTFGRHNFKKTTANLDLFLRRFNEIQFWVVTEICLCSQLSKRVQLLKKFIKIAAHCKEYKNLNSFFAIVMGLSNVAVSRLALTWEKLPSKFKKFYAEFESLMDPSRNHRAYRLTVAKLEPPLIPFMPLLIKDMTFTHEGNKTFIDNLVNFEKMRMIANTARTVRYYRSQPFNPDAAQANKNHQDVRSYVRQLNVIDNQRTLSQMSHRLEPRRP
Chain of Rap guanine nucleotide exchange factor 3 (Homo sapiens) (O95398 whole entry, looked up): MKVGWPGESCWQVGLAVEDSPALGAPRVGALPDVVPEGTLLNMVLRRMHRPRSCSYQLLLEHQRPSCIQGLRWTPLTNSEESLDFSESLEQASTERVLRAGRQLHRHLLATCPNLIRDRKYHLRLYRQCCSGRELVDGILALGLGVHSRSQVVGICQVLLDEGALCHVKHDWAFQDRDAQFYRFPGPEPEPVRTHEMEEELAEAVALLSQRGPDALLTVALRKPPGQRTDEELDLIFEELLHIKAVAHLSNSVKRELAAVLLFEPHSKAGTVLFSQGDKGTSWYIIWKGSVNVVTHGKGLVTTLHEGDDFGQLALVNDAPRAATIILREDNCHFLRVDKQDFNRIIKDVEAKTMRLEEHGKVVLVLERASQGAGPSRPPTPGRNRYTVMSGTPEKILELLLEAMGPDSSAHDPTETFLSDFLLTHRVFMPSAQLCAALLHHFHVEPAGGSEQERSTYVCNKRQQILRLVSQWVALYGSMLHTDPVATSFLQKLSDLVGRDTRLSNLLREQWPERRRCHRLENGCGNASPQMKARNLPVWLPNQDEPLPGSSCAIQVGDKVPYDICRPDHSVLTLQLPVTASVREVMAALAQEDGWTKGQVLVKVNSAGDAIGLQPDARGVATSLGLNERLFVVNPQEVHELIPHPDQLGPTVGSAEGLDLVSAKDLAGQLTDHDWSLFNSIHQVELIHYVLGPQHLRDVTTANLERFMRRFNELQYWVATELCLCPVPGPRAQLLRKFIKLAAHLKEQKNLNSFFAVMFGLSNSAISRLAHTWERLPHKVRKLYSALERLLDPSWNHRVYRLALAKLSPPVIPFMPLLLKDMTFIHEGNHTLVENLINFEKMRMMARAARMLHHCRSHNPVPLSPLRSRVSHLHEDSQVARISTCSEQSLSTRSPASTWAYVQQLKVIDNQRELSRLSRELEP

As to `O=C1CSC2(C(=O)N(Cc3ccccc3F)c3ccccc32)N1c1ccc(F)cc1` (stereo not given), the Potency entry in assay [1], in assay [2], in assay [3] and in assay [5] was “inactive” each time. Moreover, in assay [4], the outcome was “inactive [at 12.7 µM]”.

In the case of `CC1CN(C(=O)CCC(=O)NCc2ccccc2)c2ccccc2S1` (stereo not given), the Potency result in assay [1], in assay [2], in assay [3], in assay [4] and in assay [5] was “inactive” throughout.

`CCOC(=O)Cn1c(-c2cccs2)cc2cc(Cl)ccc21`: the Potency entry in assay [1], in assay [2], in assay [3] and in assay [5] was “inactive” throughout. Also, the outcome in assay [4] is “inactive [at 12.7 µM]”.

As to `Oc1ccc(C2=Nn3c(nnc3-c3ccco3)SC2)cc1O`, the Potency in assay [1] is 16.9 µM (active). Also, the Potency result in assay [2], in assay [3], in assay [4] and in assay [5] was “inactive” throughout.

For `CN(Cc1ccccc1)c1ncnc2onc(-c3ccc(F)cc3)c12`, the Potency entry in assay [1], in assay [2], in assay [3], in assay [4] and in assay [5] was “inactive” in each case.
